Measured values reported in PubChem BioAssay AID1440 (NMMLSC, 2008).
Fewer than 10 of roughly 220,000 compounds were called active. About 92% were inconclusive and are not listed. How the calls were made is not given here. A selection follows.

Biological target: Guanine nucleotide-binding protein G(o) subunit alpha (Homo sapiens) + Regulator of G-protein signaling 19 (Homo sapiens) (UniProt P09471+P49795)
Test: regulators of RGS19 binding to Galphao, biochemical, multiplexed bead flow cytometry (AID 1440);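 further: fluorescent Galpha o activated by aluminum fluoride binding bead-coupled RGS19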
Details: at 10 µM

Sequence of Guanine nucleotide-binding protein G(o) subunit alpha (Homo sapiens) + Regulator of G-protein signaling 19 (Homo sapiens) (P09471 whole entry, looked up): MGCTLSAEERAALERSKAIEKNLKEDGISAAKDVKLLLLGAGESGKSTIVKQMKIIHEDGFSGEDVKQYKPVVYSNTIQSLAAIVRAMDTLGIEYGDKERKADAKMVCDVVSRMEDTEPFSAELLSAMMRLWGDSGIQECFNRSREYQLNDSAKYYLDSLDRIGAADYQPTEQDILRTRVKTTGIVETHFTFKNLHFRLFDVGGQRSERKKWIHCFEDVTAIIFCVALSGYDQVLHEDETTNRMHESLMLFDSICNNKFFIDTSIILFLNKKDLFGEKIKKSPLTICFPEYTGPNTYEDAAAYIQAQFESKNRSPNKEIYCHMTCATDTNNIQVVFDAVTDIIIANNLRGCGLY
Sequence of Guanine nucleotide-binding protein G(o) subunit alpha (Homo sapiens) + Regulator of G-protein signaling 19 (Homo sapiens) (P49795 whole entry, looked up): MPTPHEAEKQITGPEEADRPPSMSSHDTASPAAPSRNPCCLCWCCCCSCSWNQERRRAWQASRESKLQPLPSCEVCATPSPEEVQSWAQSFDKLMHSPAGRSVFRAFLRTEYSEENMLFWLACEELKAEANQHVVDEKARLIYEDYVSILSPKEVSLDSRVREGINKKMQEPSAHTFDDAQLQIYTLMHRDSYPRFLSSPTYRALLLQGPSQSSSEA

SMILES	binding response (% of control)
COc1ccc(C(=O)CN(C(=O)c2ccc(Cl)cc2)N2C(=O)C3CCCCC3C2=O)cc1 (stereo unspecified)	103%
Cc1c(NC(=O)CSc2nc3c(cnn3-c3ccccc3)c(=O)[nH]2)c(=O)n(-c2ccccc2)n1C	125%
CC(C)CC1=C/C(=C/c2ccc(-c3ccccc3)o2)C(=O)O1	71.1%
Cc1ccc(Cl)c(OCCN2CCCC(C)C2)c1 (stereo unspecified)	118%
Cc1cc(=O)n2[nH]c(SCc3ccccc3)nc2n1	102%
O=C(c1ccccc1F)N1CCN(c2ccccc2)CC1	64.3%
Cn1cc(CN(CCCN2CCOCC2)C(=S)Nc2cccc(Cl)c2)c2ccccc21	-17%
COC(=O)c1cc(OC)c(OC)cc1NC(=S)N1CCCC(CO)C1 (stereo unspecified)	98.1%
Cc1ccc(NC(=O)N(Cc2ccco2)Cc2cc3cc(C)cc(C)c3nc2Cl)cc1	92.8%
CCOc1ccc(-c2nnc(N)o2)cc1	71.8%
CC(=O)Nc1ccc(NC(=O)Oc2ccccc2)cc1	99.1%
CCOC(=O)c1c(C)n(-c2ccc(OC)cc2)c2c(C/C(C)=N/O)c(Br)c(OC)c(O)c12	120%
COc1cccc(C2=CC(c3ccc(OC)c(OC)c3OC)n3nnnc3N2)c1 (stereo unspecified)	102%
O=Nc1c(O)n(Cc2ccc(Cl)c(Cl)c2)c2ccccc12	70.4%
CCOC(=O)c1nnc(-c2cccs2)nc1NC(C)C	220%
CCOC(=O)c1nnn(-c2nc(OC)nc(N3CCCCC3)n2)c1-c1ccccc1	69.6%
O=C(c1cnccn1)N(Cc1cccs1)C1(C(=O)NC2CCCCC2)CCCCC1	-941%
COc1ccc(Br)cc1-c1noc(-c2ccncc2)n1	92.5%
Cc1ccc(C(=O)NC(=S)N2CCN(C)CC2)cc1	97.8%

SMILES	binding response (% of control)
CC(=O)c1nc2ccccc2n1S(=O)(=O)c1ccc(C)cc1	97.2%
Clc1ccc(/C=N/N2CCN(Cc3ccccc3Cl)CC2)cc1	100%
COc1ccc(N2CCN(C(=O)CSc3nnnn3-c3ccc4c(c3)OCCO4)CC2)cc1	94.7%
COc1ccc(N(C(=O)Cn2nnc3ccccc32)C(C(=O)NCc2ccco2)c2cccnc2)cc1 (stereo unspecified)	110%
CC(C)(C)OC(=O)N1CCOCCOCCNCCOCCOCC1	98.6%
CN=C(Nc1cc(C)nn1-c1ccccc1)c1ccccc1	113%
COCCCNC(=O)c1ccc(NS(C)(=O)=O)cc1	96.8%
Cc1ccc(CNCC2CCCO2)o1 (stereo unspecified)	96.8%
COc1ccc2c(c1)c(C(=O)CNc1nc(C)cs1)c(C)n2C	44.3%
FC(F)Oc1ccc(-c2c[n+]3c(n2-c2ccccc2)CCCCC3)cc1	256%
Cc1nn(Cc2ccc(F)cc2)c(C)c1NC(=O)c1cnn2cccnc12	109%
CC1=C(C(N)=O)C(c2cccc(OCc3ccccc3)c2)n2nnnc2N1 (stereo unspecified)	91.9%
Cc1ccc(Cl)cc1N(Cc1ccc(C(=O)NCc2cccnc2)cc1)S(=O)(=O)c1ccccc1	98.3%
CCCCCOc1ccc(NC(=O)CCCC(=O)O)cc1	81.9%
C#CCn1cnc2c(cnn2-c2ccc(C)c(C)c2)c1=O	106%
COc1ccc(C(=O)CSc2nc3ncccc3[nH]2)cc1OC	52.5%
CCn1cc(C(=O)NCC2CCCO2)c2cc(OC)c(OC)cc2c1=O (stereo unspecified)	103%
Cc1cc(C)nc(SCC(=O)N2CCC(C(N)=O)CC2)n1	105%
CCC(=O)N1CCc2cc(S(=O)(=O)NC(Cc3ccccc3)C(=O)Nc3nccs3)ccc21 (stereo unspecified)	-46.3%

SMILES	binding response (% of control)
O=c1[nH]c2cc3c(cc2cc1CN(Cc1ccc2c(c1)OCO2)Cc1nnnn1CC1CCCO1)OCO3 (stereo unspecified)	90.7%
Cc1ccc(/C=C2\CCCC3=C2NC(=S)NC3c2ccc(C)cc2)cc1 (stereo unspecified)	203%
C=CCn1c2ccccc2c2nnc(SCN3C(=O)c4ccccc4C3=O)nc21	77.7%
CCCC(C)NC(=O)Cc1ccccc1[N+](=O)[O-] (stereo unspecified)	110%
O=C(CN1CCSCC1)N1CCc2[nH]c3ccc(Br)cc3c2C1	66.9%
CCc1ccc(OCC(=O)Nc2cc(S(=O)(=O)CC)ccc2O)cc1	89.9%
Cc1ccc(NC(CC(=O)c2ccccc2)c2ccc(F)cc2)cc1 (stereo unspecified)	100%
O=C1COc2ccc(C(=O)NCc3ccc4c(c3)OCO4)cc2N1	104%
CC(NC(=O)C(=O)NN=C1CCCCCCCCCCC1)c1ccccc1 (stereo unspecified)	101%
COc1ccc(-c2nn[nH]n2)cc1OC	116%
O=C(CN1CCOCC1)Nc1ncc(Cc2ccccc2Cl)s1	108%
Clc1ccc(-c2nn3c(C4COc5ccccc5O4)nnc3s2)cc1 (stereo unspecified)	17.6%
C/C(CC(=O)Nc1cccc(Cl)c1C)=N\NC(=O)C(=O)NCC(C)C	105%
COC(=O)CNC(=O)COC(=O)c1ccc(OC)c([N+](=O)[O-])c1	98.3%
CCN1CCN(C(c2cccs2)C(C)NC(=O)c2c(F)cccc2F)CC1 (stereo unspecified)	114%
BrC(/C=C\c1ccccc1)=N/Nc1nc(N2CCOCC2)nc(N2CCOCC2)n1	98.4%
O=C(c1ccccc1NS(=O)(=O)c1ccc(Br)s1)N1CCCC1	102%
Cc1cc(C)c(C#N)c(SCC(=O)N2CCCCC2)n1	91.6%
